Test results published in PubChem BioAssay AID488837 (National Center for Advancing Translational Sciences (NCATS), 2010).
Screen size: about 330,000 compounds; about 20 (0.006%) were called active. Roughly 1% stayed inconclusive and do not appear here. The call rests on the fitted dose curve; in most records, active means well fitted inhibition curve with a large enough effect; inconclusive means small, poorly fitted or top-dose-only effect, or effect the other way; inactive means flat fitted curve, though single readings scatter. The list comes from a sample in which actives are over-represented; it also holds similar structures and randomly drawn compounds.

The compounds below were run against Protein phosphatase EYA2 (Homo sapiens) (UniProt O00167) (assay: qHTS Assay for Inhibitors of the Phosphatase Activity of Eya2). Details: recombinant Eya2, OMFP fluorescence dephosphorylation (OMFP is methylfluorescein phosphate); series mostly up to 76.9 µM; activity, negative = inhibition: at the top concentration.
Excerpt: The Eya family of proteins are essential co-activators of the Six1 transcription factor. Six1 is a developmental gene that is abnormally re-expressed in a large percentage of breast cancers. This over-expression plays a causal role in the initiation and metastatic development of breast cancers. The Eya family of proteins was also found to contain a unique HAD phosphatase domain with protein tyrosine phosphatase activity which can potentially play a role in Six1-mediated breast tumorigenesis. […] We have developed and optimized a 1536 well fluorescence-based HTS assay targeting the phosphatase activity of Eya2. Inhibitors found against Eya2 could serve as potential therapeutic tools to inhibit Six1-mediated breast tumorigenesis and to increase the efficiency of radiation and certain chemo therapy. These inhibitors could also be used as chemical probes to study the function of Eya2's phosphatase activity and its role in Six1-mediated breast tumorigenesis.
The Eya2 enzyme was kindly provided by the laboratory of Dr. Rui Zhao. The 3-O-methyl-fluorescein phosphate (OMFP) substrate and all buffer reagents were purchased from Sigma Aldrich. qHTS Assay Setup: 1. Buffer- 50 mM HEPES pH 7.5, 50 mM NaCl, 5 uM MgCl2, 0.05% BSA, 1 mM DTT. 2. OMFP Stock- 10 mM solution prepared in 100% DMSO and stored in single use aliquots at -20C. Assay Procedure- 1. Dispense 1.5 ul per well of Eya2 at 0.2 uM in black medium binding 1536 well Greiner plate 2. Transfer 23 nl of compound and control compound (EGTA) to plate 3. Incubate at ambient for 10 minutes 4. Dispense 1.5 ul per well of OMFP at 50 uM 5. Incubate at ambient for 10 minutes 6. Read on ViewLux using Excitation = 485 nm, Emission = 525 nm
On the % scale 0 is the no-effect control and ±100 the full control effect.

Protein phosphatase EYA2 (Homo sapiens), sequence (O00167 whole entry, looked up, the tested form may be a part): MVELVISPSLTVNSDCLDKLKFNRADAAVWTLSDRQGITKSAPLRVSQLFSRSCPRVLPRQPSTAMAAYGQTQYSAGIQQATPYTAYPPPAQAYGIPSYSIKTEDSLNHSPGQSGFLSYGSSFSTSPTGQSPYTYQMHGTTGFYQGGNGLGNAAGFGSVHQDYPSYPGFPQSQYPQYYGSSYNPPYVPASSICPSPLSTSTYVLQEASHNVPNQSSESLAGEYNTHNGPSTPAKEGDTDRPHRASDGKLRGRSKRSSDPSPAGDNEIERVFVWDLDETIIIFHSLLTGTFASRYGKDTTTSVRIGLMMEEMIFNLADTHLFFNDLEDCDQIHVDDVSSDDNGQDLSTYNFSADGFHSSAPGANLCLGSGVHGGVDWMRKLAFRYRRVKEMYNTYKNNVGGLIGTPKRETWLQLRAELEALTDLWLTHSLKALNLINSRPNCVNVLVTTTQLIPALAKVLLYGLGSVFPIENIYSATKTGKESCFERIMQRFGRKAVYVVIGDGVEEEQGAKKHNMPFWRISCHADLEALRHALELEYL

activity, negative = inhibition, inactive:
O=C(O)C1CCC(CNS(=O)(=O)c2ccc(Br)cc2)CC1 (centres undefined) 14%, O=C1CCC([N+](=O)[O-])C(c2ccccc2Br)N1 (centres undefined) 5.36%, COC(=O)c1sc(NC(=O)COC(=O)C2CCC2)c(C(=O)OC)c1C 28.3%, CCOC(=O)c1c(CNCc2ccccc2F)c2sc(C)cc2n1C -6.49%, COC(=O)N1CN(C(=O)OC)CN(C(=O)OC)C1 14.1%, CC1CCN(S(=O)(=O)c2ccc3[nH]c(=O)ccc3c2)CC1 6.46%, CCS(=O)(=O)c1ccc(-c2cccc(NC(=O)c3ccc(Br)o3)c2)nn1 -2.59%, Cc1ccc2c(Cl)c(C(=O)NCCCn3ccnc3)sc2c1 2.59%, CC(C)CCNC(=O)CCNS(=O)(=O)c1ccc(Cl)cc1 -4.21%, O=C(NCc1cccnc1)c1ccc(CS(=O)(=O)c2ccc(Br)cc2)o1 3.3%, CC(=O)c1c(N2CCOCC2)nc(=S)n(Cc2ccccc2)c1C 4.93%, O=C(Nc1ccc(OCC(=O)N2CCOCC2)cc1)c1cc(F)c(F)cc1Cl 5.38%, Cc1cc(C(=O)Nc2ccc(C)c(S(=O)(=O)N3CCOCC3)c2)c2ccccc2n1 23.5%, COc1ccc(CCNc2ncnc3c2nnn3Cc2ccccc2)cc1 4.06%, O=C1OCCN1C(=O)[C@H]1[C@H](c2ccc(F)cc2)C(c2ccccc2)=NN1c1ccc(Br)cc1 0.72%, Cc1ccc(NC(=O)N2CCSc3ccccc32)cc1 2.21%, Cc1cc(SCC(=O)NCCN2C(=O)CSC2=O)nc2ccccc12 8.83%, S=c1[nH]ccn1-c1ccc(Cl)cc1 -6.66%, CCCOc1cccc(C(=O)Nc2ccccc2C(=O)N2CCN(C)CC2)c1 -6.6%, COc1ccc2c(C)cc3nnnn3c2c1 -1.07%, CN(C)N(C)C(=O)C(O)(c1ccccc1)c1ccccc1 6.78%, COc1ccc2[nH]c(C)c(CCN(Cc3cccs3)C(=S)Nc3ccccc3OC)c2c1 6.34%, O=c1ccc2cc(S(=O)(=O)N3CCN(c4ccccc4)CC3)ccc2o1 -2.55%, O=S1(=O)N=C(N(CCO)/N=C/c2ccccc2F)c2ccccc21 -2.65%, O=C(CCc1nnc2ccc(NCCCN3CCCC3=O)nn12)NCc1ccccc1Cl -3.71%, CC(=O)N1CCN(c2ccccc2NC(=S)NC(=O)c2cc3ccccc3o2)CC1 -8.6%, COc1ccc(NS(=O)(=O)c2cc(NC(=O)COc3ccccc3F)ccc2OC)cc1 -21.5%, O=C(CSc1nnc(SCc2ccc(F)cc2)s1)Nc1ccc(C(=O)O)cc1 -1.18%, O=C(CS(=O)(=O)c1ccc(C(F)(F)F)cn1)NNC(=O)c1ccccc1 18.3%, O=C(CCc1ccc(S(=O)(=O)N2CCOCC2)cc1)Nc1ccc2ccccc2c1 -1.59%, N#CC1=C(N)N(c2ccc(F)cc2)C(=O)C1 32.7%, NC(=O)C1CCCN(CC(=O)N2CCN(c3ccccc3)CC2)C1 (centres undefined) -2.7%, CC[C@@]1(C(=O)OC)N[C@H](CN(C)C(C)=O)[C@@H]2C(=O)N(C)C(=O)[C@@H]21 -14.2%, COc1ccc(C(=O)N2CCCN(C)CC2)c(OC)c1 14.4%, COC(C)(C)[C@]12CC(O)(C(C)C)ON1[C@H]1CCCCC1N2O (some centres undefined) -10.2%, O=C(c1ccc(Cl)cc1)N1N=C(c2ccccn2)CC1(O)C(F)(F)F (centres undefined) 22.7%, COc1ccc(Cl)cc1NC(=O)CCS(=O)(=O)c1ccc(Br)cc1 10.2%, COC(=O)c1ccccc1NC(=O)CSc1n[nH]c(-c2ccncc2)n1 -1.81%, CCCCNS(=O)(=O)c1ccc(S(=O)(=O)n2cnc3ccccc32)cc1 -2.93%
